# Source: PubChem BioAssay (NCI)
# About 83,000 compounds went through this panel and 20% of them were active in at least one assay; those are over-represented in the sample as a whole.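 Values shown are percent growth following 48 h exposure of cells in 96-well plates to a single concentration of compound; below 10 was considered active.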 Unmarked numbers belong to inactive results. Calls of active or inactive are those of the source.
# Tests used:
# Assay in all cases: NCI-60 one-dose screen, 48 h (100 = growth as untreated, 0 = no growth, -100 = all killed)
# Conditions in all cases: 10 µM unless noted
# BT-549 breast = test system: BT-549 breast
# MDA-MB-435 melanoma = test system: MDA-MB-435 melanoma
# SW-620 colon = test system: SW-620 colon
# MCF7 breast = test system: MCF7 breast
# HCT-116 colon = test system: HCT-116 colon
# HCC-2998 colon = test system: HCC-2998 colon
# KM12 colon = test system: KM12 colon
# T-47D breast = test system: T-47D breast
Structure (SMILES),growth (BT-549 breast),growth (MDA-MB-435 melanoma),growth (SW-620 colon),growth (MCF7 breast),growth (HCT-116 colon),growth (HCC-2998 colon),growth (KM12 colon),growth (T-47D breast) [%]
CCCCCCCCCCCCCCCCCCOc1ccccc1N,-5.26% (active),78.7%,98.7%,75.4%,44%,88.8%,39.8%,–
O=[N+]([O-])c1cccc(-c2nc(-c3ccc(Cl)cc3Cl)cn2-c2ccccc2)c1,176%,-39.5% (active),-52.4% (active),20.7%,-93.2% (active),-1.15% (active),-64.4% (active),–
CCNNC(=O)[C@@H]1[C@H](c2cc(OC)c(OC)c(OC)c2)c2cc3c(cc2[C@H](O)[C@H]1CO)OCO3,-27.2% (active),-26.9% (active),20.5%,10.2%,0.945% (active),6.02% (active),-5.82% (active),–
CCCCc1ccc(Nc2nnc(SCC(=O)NC(=O)NCC)s2)cc1,–,104%,–,101%,93.6%,105%,102%,128
COc1cc(NCCN(CC(C)C)C2CCCC2)c2ncccc2c1,98.8%,111%,72.2%,42%,63.4%,87.5%,86.1%,–
N#CC1=C(N)Oc2c(ccc3ccccc23)C1c1ccc([N+](=O)[O-])cc1 (configuration not stated),83.1%,6.07% (active),55.5%,51.8%,68.8%,85.9%,50.4%,–
CC(=O)[C@@H]1CC[C@]2(C(N)=O)CC[C@]3(C)[C@H](CC[C@@H]4[C@@]5(C)CCC(=O)C(C)(C)[C@@H]5CC[C@]43C)[C@@H]12,93.3%,99.9%,110%,89.9%,90.4%,107%,100%,–
COc1ccccc1/C=C1\Oc2cc(OCCCN3CCCC3)ccc2C1=O,94.8%,91.4%,73%,80%,50.9%,102%,98.3%,–
COc1ccc(-c2c[nH]c(C(=O)O)c2-c2cc(OC)c3c(c2OC)OCO3)cc1,103%,104%,103%,103%,106%,100%,105%,–
NC(=S)N/N=C(\c1ccc(Cl)cc1)C1CC1,114%,93.8%,72%,18.5%,3.65% (active),102%,100%,–
Cc1ccc(-c2c(Br)c(OC(=O)CO[C@@H]3C[C@H](C)CC[C@H]3C(C)C)c(-c3ccc(C)cc3C)c(Br)c2OC(=O)CO[C@H]2C[C@@H](C)CC[C@@H]2C(C)C)c(C)c1,85.5%,104%,109%,92.1%,89.4%,108%,107%,–
Cc1cc(C)c(C=O)c(C)c1,91.4%,103%,95%,106%,83.1%,108%,105%,–
CNC(=O)Nc1ccc(-c2nc(N3CCOCC3)nc3c2cnn3C2CCOCC2)cc1,-15.4% (active),-26.6% (active),12%,1.06% (active),12.7%,13.5%,12.8%,–
Cn1ncc2c(Nc3ccccc3Cl)nc(Cl)nc21,–,113%,126%,104%,–,109%,126%,99.7
O=C(Nc1ccccc1)Oc1ccccc1-c1ccccc1,76.3%,99.9%,99.5%,95.5%,77.6%,107%,107%,–
C=C(C)[C@@H]1CC[C@]2(C(=O)O)CC[C@]3(C)[C@H](CC[C@@H]4[C@@]5(C)C[C@@H](CC#Cc6ccc(Br)cc6)C(=O)C(C)(C)[C@@H]5CC[C@]43C)[C@@H]12,69.8%,42.4%,42.1%,49%,39.4%,61.4%,40.3%,–
Nc1ccccc1NC(=O)c1ccc(CN2CCC/C(=C\c3cccc(Cl)c3)C2=O)cc1,-9.32% (active),3.87% (active),23.9%,8.72% (active),6.06% (active),12.4%,4.58% (active),–
O=C(N/N=C/c1ccc(F)cc1)c1ccccc1Nc1cccc(C(F)(F)F)c1,105%,100%,96%,106%,111%,107%,91.4%,–
O=C1Nc2c(ccc(Cl)c2Cl)/C1=C/c1ccccn1,92.1%,77.2%,76.8%,29%,–,85.1%,87.1%,–
COc1ccc(C(=O)c2cc3c(N)c(C(=O)Nc4cccc(Cl)c4)sc3nc2C)cc1,78.1%,-35.2% (active),35.4%,26.5%,14.9%,18.3%,22.1%,–
COc1cc(NCC(O)CN(CC(C)C)CC(C)C)c2nc(C)ccc2c1 (configuration not stated),90.9%,105%,92.7%,-11.4% (active),97.3%,89.9%,75.5%,–
O=C1Nc2ccccc2/C1=N/c1nc(-c2ccc(Cl)cc2)cs1,63.8%,72.4%,68.5%,52.6%,59.1%,86.4%,70.8%,–
COc1cc(NCCCN(CC(C)C)CC(C)C)c2ncccc2c1,80.4%,115%,67.4%,-43.4% (active),62%,86.4%,84.7%,–
Cc1[nH]n(-c2cccc(Cl)c2)c(=O)c1/C=C1\C=Nc2ccc(Br)cc21,41.5%,43.9%,17.2%,33.9%,-76% (active),63.5%,47.2%,–
CCNC(=O)c1[nH]cc(-c2ccc(OC)cc2)c1-c1cc(OC)cc(OC)c1,90.2%,84.3%,101%,99.5%,82.3%,102%,89.9%,–
CS(=O)(=O)Nc1cc(-c2ccc3ncnc(Nc4ccc5[nH]ncc5c4)c3c2)cnc1Cl,69.3%,75%,90.8%,38.5%,92.2%,92%,102%,–

Structure (SMILES),growth (BT-549 breast),growth (MDA-MB-435 melanoma),growth (SW-620 colon),growth (MCF7 breast),growth (HCT-116 colon),growth (HCC-2998 colon),growth (KM12 colon),growth (T-47D breast) [%]
O=S(=O)(NCCNc1nccc(-c2c(-c3ccc(F)c(O)c3)nc3sccn23)n1)c1ccccc1,114%,34.1%,70.4%,76.1%,34.3%,95%,71.2%,–
CCCCCN1C=C/C(=C\C(=O)N(C)c2cccc3ccccc23)c2ccccc21,99.4%,100%,–,91.3%,86.9%,102%,103%,–
CC(O)(CO)c1ccccc1 (configuration not stated),93.6%,99.1%,–,98.7%,98.3%,–,103%,–
O=C(/C=C\c1ccc(OCCCCCC[P+](c2ccccc2)(c2ccccc2)c2ccccc2)cc1)c1ccc2c(c1)OCCO2,-16.9% (active),-29.8% (active),-41.4% (active),5.09% (active),-73.1% (active),32.5%,-76.4% (active),–
COc1cc(-c2cc(=O)oc3cc(O)ccc23)c(OC)c2c1OCO2,90.9%,101%,96.6%,102%,98.4%,97.3%,93.8%,–
COc1nccnn1,94%,93%,101%,103%,99.2%,110%,95.7%,–
CCCc1cc2c(cc1Br)OCO2,82.7%,110%,112%,95%,84.5%,103%,113%,–
CCC(C)N(CCNc1cc(OC)cc2cccnc12)CCC(C)C (configuration not stated),90.8%,107%,58.4%,25.7%,64.9%,79.1%,77.6%,–
CC1(C)CN(c2cnc(C(=O)Nc3cc(F)cc4cccnc34)cn2)CCN1,90.2%,85.9%,35.1%,9.21% (active),–,92.2%,91.7%,–
C=C1C(=O)O[C@H]2[C@H]1CC/C(COC(=O)CCCCCC(=O)OC/C1=C/CC[C@@]3(C)O[C@H]3[C@H]3OC(=O)C(=C)[C@@H]3CC1)=C\CC[C@@]1(C)O[C@@H]21,35.7%,30.8%,8.05% (active),12.8%,-37.3% (active),84.5%,62.8%,–
Clc1nc(Cl)c2ncn(CC3(Cn4cnc5c(Cl)nc(Cl)nc54)COC3)c2n1,-93.2% (active),-85.7% (active),-88.7% (active),-52.4% (active),-100% (active),-85.3% (active),-73.4% (active),–
Cc1cccc(C)c1-c1cc(Cc2ccc(Cl)cc2)c(=O)[nH]n1,86.1%,119%,104%,97.2%,96.9%,86.4%,103%,–
CCCCOc1ccc(/C=N/Nc2cc(C)nc3ccc(Cl)cc23)cc1,96.6%,-85.2% (active),-58.3% (active),-70.8% (active),-68% (active),-71.1% (active),-76.6% (active),–
CCN1C(=O)N(CC)C2NC(SC)=NC21 (configuration not stated),103%,102%,97.6%,99.3%,104%,99.3%,102%,–
CC(O)/C=C/C=C/C(O)CC/C=C/C(=O)NCC(C)(C)O (configuration not stated),109%,110%,118%,78.2%,93.5%,90.6%,102%,–
COC(=O)C1=C(C(=O)ONCCN(C)C)C2C=CC1(C(Cc1ccccc1)Nc1ccc(F)cc1)O2 (configuration not stated),122%,101%,51.8%,97.5%,-48.9% (active),107%,94.8%,–
O=C(O)CNC(=O)CN1C(=O)c2ccccc2C1=O,89.5%,107%,105%,96.3%,89.3%,106%,115%,–
O=S(=O)(NCCCNc1nccc(-c2c(-c3cccc(O)c3)nc3occn23)n1)c1ccc(F)cc1,87.4%,37.3%,103%,85.2%,56.2%,109%,81.9%,–
CCN(CCNc1cc(OC)cc2cccnc12)CCc1ccccc1,87.6%,104%,70.7%,0.943% (active),59.8%,88.5%,85.6%,–
Cc1cn(-c2cc(C(=O)Nc3cccc(C#Cc4cccc5[nH]nc(N)c45)c3)cc(C(F)(F)F)c2)cn1,43.2%,41.7%,43.1%,64.8%,–,62.8%,64.6%,–
O=c1[nH]c2c(s1)CCCC2CN1CCCCC1 (configuration not stated),72.6%,107%,114%,96.3%,76.8%,100%,108%,–
Cc1n[nH]c(C)c1-c1c(C)n[nH]c1C,2.96% (active),-35.9% (active),–,10.3%,-44.1% (active),4.99% (active),-19.3% (active),–
COc1cc(NCC(O)CN(CC(C)C)C2CCCC2)c2ncccc2c1 (configuration not stated),89.5%,107%,70.5%,24.1%,68%,97.3%,87%,–
COc1cccc2cc(-c3cc4ccccc4[nH]3)/c(=N/C(=S)Nc3ccc(C)cc3)oc12,89.6%,85.1%,78%,74%,–,99.9%,70.9%,–
COc1cc(CNC(=O)CCCCC[P+](c2ccccc2)(c2ccccc2)c2ccccc2)c(OC)c2c1OCO2,37.8%,39%,–,67.4%,50.4%,57.6%,45.6%,–
O=C(Nc1ccc(Cl)cc1)Nc1ccc(Cl)c(Cl)c1,43.3%,7.4% (active),14.4%,-4.33% (active),5.23% (active),–,6.34% (active),–
